Compound activity from PubChem BioAssay.
ATXN2 expr inh = reduces ATXN2 reporter expression in HEK-293 cells | HEK-293 ATXN2-luciferase reporter, luminescence, 24 h | Potency, µM (series often up to 57 µM), without a hit: top-dose activity change, negative = inhibition, usual class: inhibitors | 360,000 compounds, 0.72% hits; further: on the % scale 0 is the no-effect control and ±100 the full control effect; nearly all actives have a fitted effect of over 55% in size
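ATXN2-luciferase reporter cells (luciferase flanked by upstream and downstream ATXN2 gene portions) were treated 24 h at 37 °C with compounds at up to 57 uM. SteadyGlo luminescence gave expression; GF-AFC fluorescence gave viability.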
HT1080 IDH1KD tx = kills HT-1080 cells with IDH1 knockdown. HT-1080 IDH1 knockdown viability, ATP luminescence, 48 h. Potency, µM (series often up to 46.1 µM), inactives show top-dose activity, negative = toxicity, usual class: cytotoxic. 360,000 compounds, 2% hits;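 further: 0% = DMSO wells and -100% = cell-free medium wells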
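Knockdown cells (IDH1KD HT-1080) received compounds 2 h after plating at 750 cells/well and were kept 48 h at 37 °C in 5% FBS RPMI. A CellTiter-Glo luminescence read gave % activity for curve fitting.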
ATXN viability = cell viability loss in ATXN counter-screen. S2 cells (HEK-293 line with an ATXN2-luciferase reporter) viability, CellTiter-Fluor protease fluorescence, 24 h. Potency, µM (highest dose often 56.7 µM), most hits filed as cytotoxic. 400,000 compounds, 0.49% hits; further: nearly all actives have a fitted effect of over 40% in size
KB-V1 cytotox = KB-V1 MDR subline cytotoxicity. 400,000 compounds, 3.4% hits. Potency, µM (doses to about 46.1 µM), usual class: cytotoxic. KB-V1 MDR cells viability, CellTiter-Glo, 72 h. AID 1347076; further: on the % scale 0 is the no-effect control and ±100 the full control effect; nearly all actives have a fitted effect of over 60% in size
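In this primary screen, KB-V1 cells overexpressing P-gp are incubated with library compounds (lowest to highest concentration) for 72 h at 37 degrees C before a luminescent ATP viability read.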
KB-3-1 tox = KB-3-1 parental cell cytotoxicity | KB-3-1 viability, CellTiter-Glo ATP luminescence, 72 h | Potency, µM (doses to about 46.1 µM), hits mostly cytotoxic | 400,000 compounds, 1.4% hits | AID 1347075; further: on the % scale 0 is the no-effect control and ±100 the full control effect; nearly all actives have a fitted effect of over 60% in size
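Cells are dispensed, compounds pinned in, plates held at 37 °C for 72 h, then CellTiter-Glo is added and luminescence read after 10 minutes. Cell line: parental KB-3-1 in phenol-red-free DMEM, 10% FBS.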
HT1080-NT tox = kills 2HG-producing HT-1080-NT fibrosarcoma cells. AID 686970. 360,000 compounds, 1.6% hits. HT-1080-NT fibrosarcoma viability, CellTiter-Glo ATP luminescence, 48 h. Potency, µM (top dose mostly 46.1 µM), for the others: at the top dose activity, negative = less viability, actives largely listed as cytotoxic;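 further: NT is the 2HG producing partner of a matched IDH1 knockdown line; 0% = DMSO-treated cells and -100% = media-only wells without cells; nearly all actives have a fitted effect of over 55% in size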
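Read-out is CellTiter-Glo luminescence after 10 minutes at room temperature, following 48 hours' compound treatment of HT-1080-NT cells (750 cells/well, RPMI, 5% FBS, 37 degrees C).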
* = called active by the depositor; i = inactive; ? = inconclusive; / = no result given. The list is not random: actives were taken first. Their share in the collection is about 6.2%. The call rests on the fitted dose curve; in most records, active means well fitted curve in the direction sought with a large enough effect; inconclusive means small, poorly fitted or top-dose-only effect, or another doubt; inactive means no such curve, though single readings can be large; an effect the other way counts as inactive or inconclusive. Potency means the concentration at half of the fitted maximal effect.

SMILES	ATXN2 expr inh	HT1080 IDH1KD tx	ATXN viability	KB-V1 cytotox	KB-3-1 tox	HT1080-NT tox
CNCCC=C1c2ccccc2CCc2ccccc21	-4%	?	i	21µM*	i	23µM*
O=C(CCl)N(Cc1cc(=O)[nH]c2ccccc12)c1ccccc1	/	?	?	i	i	-14%
CC(=O)N1N=C(c2cccc([N+](=O)[O-])c2)OC1c1ccc(Cl)cc1Cl (stereo not drawn)	-21%	0%	i	21µM*	i	-10%
Cc1ccc(S(=O)(=O)N2CCOCC2)cc1C(=O)OCC(=O)N1CCc2ccccc2C1	7%	3%	i	12µM*	i	?
CC(C)CCC(CCN1CCOCC1)c1ccc2c(c1)OCO2 (stereo not drawn)	-17%	?	i	21µM*	i	-27%
COc1ccc(-c2cc(C(=O)Nc3c(C)nn(Cc4ccc(F)cc4)c3C)no2)cc1OC	-8%	/	i	i	i	/
O=C(Nc1cc(S(=O)(=O)N2CCOCC2)ccc1N1CCCC1)C1COc2ccccc2O1 (stereo not drawn)	-16%	-2%	?	i	i	1%
Cc1ccc(/C=N/NC(=O)NN(C)c2ncc(C(F)(F)F)cc2Cl)cc1	-11%	?	i	i	i	-30%
O=C(O)CCCCCC(=O)NN=C1CCCC1	-10%	/	/	/	/	/
Cc1ccc(-c2nnn(CC(=O)N(c3cccc(F)c3)C(C(=O)NC3CCCC3)c3ccco3)n2)o1 (stereo not drawn)	-38%	2.8µM*	?	i	i	?
CCC(C)NC(=O)CSc1ccc(S(=O)(=O)N(C)C2CCCCC2)cn1 (stereo not drawn)	-29%	9%	?	12µM*	i	4%
COc1ccccc1N1CCN(C(=O)c2cccc(S(=O)(=O)N3c4ccccc4CC3C)c2)CC1 (stereo not drawn)	?	?	?	3.7µM*	i	?
CC(C)(C)NC(=O)CSc1nc2ccc(NC(=O)CSc3nnnn3Cc3ccccc3)cc2s1	-19%	16µM*	i	i	i	-5%
O=C(c1cccc(S(=O)(=O)Nc2ccccc2Cl)c1)N1CCCCCC1	5%	3%	i	18µM*	i	-4%
COc1cccc(-n2nnc3c(=O)n(CC(=O)N4CCC(Cc5ccccc5)CC4)cnc32)c1	-22%	17%	?	5.2µM*	?	5%
O=C(CCCc1ccccc1)NCc1ccc(Cl)cc1	11%	13%	i	i	i	21%
Cc1ccnc(NC(=S)N2CCN(c3ccc(F)cc3)CC2)c1	/	/	/	i	i	/
O=c1c2ccccc2cnn1-c1nc2ccccc2[nH]1	0.56µM*	3.7µM*	i	?	?	3.7µM*
Cc1ccc(Cn2c(=O)c3ccccc3n3c(CCC(=O)O)nnc23)cc1	4%	-3%	i	i	i	13%
CCOc1ccc(C(=O)c2ccccc2C(=O)O)cc1OCC	2%	0%	i	?	i	9%
CC(C)[C@H](NC(=O)c1ccccc1)C(=O)OCC(=O)c1ccc(S(=O)(=O)N2CCCCC2)cc1	3%	0%	i	21µM*	i	2%
O=C(/C=C/c1ccccn1)c1cc(Cl)cc(Cl)c1O	?	?	i	?	?	16µM*
CC(C)(C)NC(=O)COC(=O)c1c2c(nc3ccccc13)CCC2	-9%	-17%	?	?	i	-15%
CCOC(=O)C1C(=O)NC(SCC(N)=O)=C(C#N)C1c1ccccc1OCC (stereo not drawn)	6%	2%	i	i	i	4%
CC1CC1C(=O)Nc1ccc(S(=O)(=O)N2CCCCC2)cc1 (stereo not drawn)	-2%	-2%	i	10µM*	i	-4%
COP(=O)(OC)c1nc(-c2cccc3ccccc23)oc1NCc1ccccc1	-10%	0%	i	12µM*	?	-14%
